Here are results for 69 compounds from article PMC4552634, “A New Set of Chemical Starting Points with Plasmodium falciparum Transmission-Blocking Potential for Antimalarial Drug Discovery” (PLoS ONE, 2015).

The whole screen tested about 13,000 compounds, of which about 3,200 (25%) showed an effect of 50% or more. Some of the results follow.

Broadly, the % Inhibition is the relative decrease from the control value, in per cent.

For the assay, the system named is P. falciparum stage V gametocytes. Also noted: BacTiter-Glo ATP luminescence viability of purified stage V gametocytes in 384-well plates, per cent inhibition versus DMSO. As to conditions: 48 h, 5 µM; inhibitor.
As for `COC(=O)C(Cc1ccccc1)C(CSCc1ccc(OC)cc1)C(=O)N[C@@H](C(=O)OC(C)(C)C)c1ccc(C(C)(C)C)cc1` (stereo partly drawn) [TCMDC-131235], the “% Inhibition” value was 8.806%. `Cc1cc(NN=Cc2ccccc2F)c2ccccc2n1` [TCMDC-123982]: the “% Inhibition” value is reported as -9.703%. In the case of `Cc1cc(C(=O)CN2C(=O)NC3(CCOc4ccccc43)C2=O)c(C)n1Cc1ccco1` (stereo not drawn) [TCMDC-125252] it was 14.93%. Take `O=C(/C=C/c1cc(F)cc(C(F)(F)F)c1)N1CCC(CN2CCC(c3c[nH]c4ccccc34)CC2)CC1` [TCMDC-140385]: the “% Inhibition” value is -12.95%. In the case of `Cc1[nH]c(C)c(-c2ccc(Oc3ccc(C(F)(F)F)cc3)cc2)c(=O)c1Br` [TCMDC-137406] it was 68.39%; in that of `N#Cc1cccc(-c2ccc(C(=O)Nc3ccc4c(c3)CCN(C3CCC3)CC4)cn2)c1` [TCMDC-135996], -32.92%.

As for `O=C(Nc1cccc(N2CCC(NCCCc3ccncc3)CC2)c1)c1cccc(C(F)(F)F)c1` [TCMDC-124659], the “% Inhibition” value was 7.336%. For `CC[C@H]1CN2CC[C@H]1C[C@H]2[C@H](O)c1cc(-c2ccc3ccccc3c2)nc2ccc(OC)cc12` [TCMDC-141213] the value was 91.14%. For `COc1cccc2c(N/N=C/c3ccccc3[N+](=O)[O-])cc(C)nc12` [TCMDC-142043], the “% Inhibition” value is 74.75%. For `Cc1cc(N)c2cc(NC(=O)/C=C/c3ccc([N+](=O)[O-])cc3)ccc2n1` [TCMDC-139335] the value was 102.5%.

Turning to `Cc1c(CNCCCNc2cc(=O)c3ccccc3[nH]2)sc(C(F)=C(F)F)c1Br` [TCMDC-141189], the “% Inhibition” value is listed as -2.633%. In the case of `Cc1c(O)cccc1Nc1ccnc2ccc(C(F)(F)F)cc12` [TCMDC-138246] it was -8.539%. In the case of `O=C(Nc1ccc(Cl)c(-c2nc3ccccc3[nH]2)c1)c1ccc(-c2ccc(Cl)cc2)o1` [TCMDC-125599] it was -11.96%; in that of `CCC(O)(C#Cc1c(C)nc(N)nc1N)CC` [TCMDC-137329], 41.32%. Consider `CN(C)C(=S)NN=Cc1cccc(O)c1O` [TCMDC-137879], for which the “% Inhibition” value came to 23.09%. In the case of `CCN1CCC(N(Cc2ccc(-c3ccc(C(F)(F)F)cc3)cc2)C(=O)CCCCn2c(CCc3cccc(F)c3F)nc(=O)c3ccccc32)CC1` [TCMDC-141321] it was 85.03%; in that of `CN1CC(c2ccccc2)c2cc(O)c(CN3CCCCC3)cc2CC1Cc1ccccc1` (stereo not drawn) [TCMDC-131902], -4.593%; in that of `CC(C)(C)c1ccc(NC(=O)c2cccc(CN3CCN(Cc4cccc(O)c4)CC3)c2)cc1` [TCMDC-136604], -36.18%.

With `N#Cc1cncc(-c2nc3c(N4CCCC(N)C4)cccc3n2CCNCc2ccccc2)c1` (stereo not drawn) [TCMDC-135364], the “% Inhibition” value turned out to be -9.75%.

With `Cc1ccc(-c2nnc(-c3ccc(C(=O)NC4CCN(Cc5ccc(C#N)cc5)CC4)cc3)o2)cc1Br` [TCMDC-136130], the “% Inhibition” value was found to be -28.74%. For `CCNc1cc(C(=O)N[C@@H](Cc2ccccc2)[C@H](O)CNC2(CC(C)C)CC2)cc(N2CCCCS2(=O)=O)c1` [TCMDC-135258] the value was -2.163%. For `CCNc1cc(C(=O)N[C@@H](Cc2cccc(F)c2)[C@H](O)CNC(C)CCCC(C)C)cc(N2CCCCS2(=O)=O)c1` (stereo partly drawn) [TCMDC-135307] the value was 42.64%; for `Cc1ccc(C2(CN3CCC(NC(=O)c4ccn[nH]4)CC3)CCCCC2)cc1` [TCMDC-124839], 64.93%. For `COc1cc(NC(=O)N2CCc3cc(OC)c(OCCN4CCCCC4)cc32)cc(C(F)(F)F)c1` [TCMDC-140782] the value was 9.489%; for `CC[C@H]1CN(C/C=C/c2ccc(OC)cc2)CC[C@H]1CCCc1ccnc2ccc(O)cc12` [TCMDC-140258], -1.76%; for `O=C(NCc1ccccc1)c1nn(CCCN2CCC(N3CCCC3)CC2)cc1-c1ccc(Cl)c(Cl)c1` [TCMDC-141728], 73.12%.

On to `COc1cc(C(=O)NC2CCc3ccccc32)cc(Cl)c1OC` (stereo not drawn) [TCMDC-124601], for which the “% Inhibition” value stood at 17.65%. With `CCOC(=O)c1cccc(NC(=O)Nc2cc(C)nc3ccccc23)c1` [TCMDC-138957], the “% Inhibition” value was -2.163%.

Take `COc1cccc(-c2cccc(NC(=O)C3CCN(Cc4ccc(O)cc4)CC3)c2)c1` [TCMDC-124692]: the “% Inhibition” value turned out to be 72.66%. With `COc1ccc2nccc([C@@H](O)CN3CCC(NCc4cc5c(cc4F)SCC(=O)N5)CC3)c2n1` [TCMDC-141432], the “% Inhibition” value was 52.03%. In the case of `Cc1ccc(C2CCN(CCCCNC(=O)c3ccc(-c4ccc(C(F)(F)F)cc4)cc3)CC2)c(O)c1` [TCMDC-138538] it was 45.11%; in that of `CCC(C(=O)Nc1ccccc1)n1nc(-c2ccc(C)c(S(=O)(=O)N3CCCCC3)c2)ccc1=O` (stereo not drawn) [TCMDC-124712], -71.76%; in that of `O=C(/C=C/c1ccc(Cl)c(Cl)c1)NC1CCC(CN2CCC(Cc3c[nH]c4ccccc34)CC2)CC1` (stereo not drawn) [TCMDC-140141], 5.841%. In the case of `O=C(Nc1ccc(-c2ccccc2)cc1)Nc1cccc(OCCN2CCCC2)c1` [TCMDC-139541] it was -48.88%; in that of `CC(=O)Nc1ncc(C(=O)Nc2cccc(-c3cccc(-c4nc5ccc(F)cc5[nH]4)c3)c2)s1` [TCMDC-136914], -0.106%.

`Cl.OCCNc1nc(Nc2cccc(O)c2)nc2ccccc12` [TCMDC-123747]: the “% Inhibition” value came to -37.65%. Consider `N#Cc1ccc2c(c1)CCN(CCCn1c(-c3ccc4ccccc4c3)nc3ccncc31)CC2` [TCMDC-135551], for which the “% Inhibition” value amounted to 19.09%. In the case of `CCOc1ccc(C(C)NC(=O)Nc2ccccc2)cc1OCC` (stereo not drawn) [TCMDC-123556] it was 52.41%. For `Cc1ccc2nc(C)cc(NN=CC=Cc3ccccc3)c2c1` [TCMDC-123974], the “% Inhibition” value was determined as -10.18%. For `CC(Cc1ccc(C(=O)OC(c2ccccc2)c2ccccc2)cc1)NCC(O)c1ccccc1` (stereo not drawn) [TCMDC-131546] the value was 37.45%; for `Cc1nnc2c(NC(=O)NC3CCCC3)cc3cc(-c4ccc(CN5CCN(C)CC5)cc4)ccc3n12` [TCMDC-136717], 93.03%. Consider `CN1CCN(c2nsc3ccc(-c4ccc(NC(=O)Nc5ccccc5)cc4)cc23)CC1` [TCMDC-133437], for which the “% Inhibition” value is on record as 50.88%. For `CCOc1ccc(Br)cc1/C=C/C(=O)Nc1ccc(C2CCN(C)CC2)cc1` [TCMDC-134194] the value was 61.62%; for `CCNc1cc(C(=O)N[C@@H](Cc2ccccc2)[C@H](O)CN[C@H]2CCc3ccccc32)cc(N2CCCC2=O)c1` [TCMDC-138917], 52.85%. In the case of `CN1CCN(c2ccnc3ccc(NC(=O)Nc4ccc(-c5ccccc5)cc4)cc23)CC1` [TCMDC-139320] it was -2.633%; in that of `Nc1ncc(-c2ccc(F)cc2)c2ccc(-c3cccc(F)c3)cc12` [TCMDC-134502], -15.75%; in that of `CCn1cc(CN2CCCC(C(=O)Nc3ccc(-c4nc5ccccc5[nH]4)cc3)C2)c(C)n1` (stereo not drawn) [TCMDC-124673], -63.8%.

In the case of `COc1ccc(CNCc2ccc(-c3ccc(-c4nc5cc(C(F)(F)F)ccc5[nH]4)cc3)cc2)cc1.O=C(O)C(F)(F)F` [TCMDC-132724], the “% Inhibition” value is listed as -6.92%. In the case of `O=C(NC1CCN(Cc2ccccc2)CC1)c1cc(-c2ccncc2)nc2ccc(Cl)cc12` [TCMDC-124995] it was 9.958%. For `CC1=C(C(=O)Nc2ccc(Cl)cc2)C(c2ccncc2)n2nc(C(F)(F)F)nc2N1` (stereo not drawn) [TCMDC-124419] the value was -9.933%; for `Cc1cc(O)c(CN(C)Cc2ccc3c(c2)OCCO3)cc1C(C)C` [TCMDC-124884], 16.52%; for `CCC[C@@H](/C=N/N(C)C(=O)OC(C)(C)C)NC(=O)[C@H](CC(C)C)NC(=O)c1cc2cccc(OC)c2o1` [TCMDC-136059], -6.333%. For `COc1ccc2nccc([C@H](O)CN3CCC(NCc4ccc5c(c4C)OCCO5)CC3)c2n1` [TCMDC-136066] the value was 21.32%. As for `c1ccc(Oc2ccc(Nc3ccnc4cc(-c5csc(CNCCN6CCOCC6)n5)ccc34)cc2)cc1` [TCMDC-138407], the “% Inhibition” value stood at 5.088%. For `COc1cccc(C(=O)NC(NC(=S)Nc2ccc(OC)cc2[N+](=O)[O-])C(Cl)(Cl)Cl)c1` (stereo not drawn) [TCMDC-124141] the value was 23.91%.

As to `O=C(NCc1ccc(Cl)c(Cl)c1)c1ccc(-c2nc3ccc(F)cc3[nH]2)cc1` [TCMDC-140448], the “% Inhibition” value is on record as -30.61%. For `O=S(=O)(Nc1cc2c(cc1O)CCNCC2)c1ccc(-c2ccc(Cl)cc2)cc1` [TCMDC-141497] the value was -93.89%; for `N#Cc1ccc(N[C@@H](CC2CCCCC2)C(=O)Nc2ccc(-c3ccccc3)cc2)c2ccccc12` [TCMDC-136629], 57.71%; for `CN1Cc2cc(NC(=O)/C=C/c3ccccc3Cl)ccc2C(C)(C)C1` [TCMDC-139315], 78.19%. For `N=c1n(CCN2CCCCC2)c2ccccc2n1CC(=O)c1cccc([N+](=O)[O-])c1` [TCMDC-123516] the value was -26.88%; for `O=S(=O)(Nc1cccc(F)c1CNCc1ccccn1)c1ccc(Cl)c(Cl)c1` [TCMDC-132598], 71.21%; for `CCc1ccc(N2C(N)=NC(N)=NC2(C)C)cc1` [TCMDC-137714], 18.99%.

Take `CS(=O)(=O)CCNCc1cccc(-c2cc3c(Nc4ccc5c(cnn5Cc5ccccc5)c4)ncnc3s2)c1` [TCMDC-134664]: the “% Inhibition” value was -36.31%.

On to `C[C@H](Cc1ccc(C[C@@H](C)NCC(O)c2cc(Cl)c(N)c(Cl)c2)cc1)NCC(O)c1cc(Cl)c(N)c(Cl)c1` (stereo partly drawn) [TCMDC-131548], for which the “% Inhibition” value is 39.43%.

As for `CC(C)N(CC(=O)c1ccc(O)c(C(=O)O)c1)Cc1ccccc1` [TCMDC-131774], the “% Inhibition” value is on record as 0.6957%.

As to `CCOC(=O)c1cnc2c(C(F)(F)F)cccc2c1Nc1ccc(O)cc1` [TCMDC-125649], the “% Inhibition” value was -55.53%. For `Fc1cccc(COc2ccc(Nc3ncnc4sc(C#CCNC5CCC5)cc34)cc2Cl)c1` [TCMDC-138785] the value was 4.873%.

For the compound `Cc1c(CNCCCNc2nc3cscc3[nH]2)sc(C(F)F)c1Br` [TCMDC-141336], the “% Inhibition” value amounted to 21.93%.

`CCn1c(CN2CCC(C)CC2)nc2cc(NC(=O)c3cccs3)ccc21` [TCMDC-124730]: the “% Inhibition” value is reported as -26.92%.
